Assay results published in the supplement of paper PMC3334620.
Over roughly 33,000 sequences, “E-score (-0.5 to 0.5)” has its median near -0.013; the highest 2% begin near 0.3. What follows is part of a selection rich in the highest values, with near analogues and random picks from the rest.

target: T1, Msn1 (UniProt P22148); assay: PBM E-score (8-mer binding enrichment) (E-score (-0.5 to 0.5)); higher = stronger / more preferred TF binding; settings: protein concentration: 200 nM; construct: GST-full length
T1 sequence: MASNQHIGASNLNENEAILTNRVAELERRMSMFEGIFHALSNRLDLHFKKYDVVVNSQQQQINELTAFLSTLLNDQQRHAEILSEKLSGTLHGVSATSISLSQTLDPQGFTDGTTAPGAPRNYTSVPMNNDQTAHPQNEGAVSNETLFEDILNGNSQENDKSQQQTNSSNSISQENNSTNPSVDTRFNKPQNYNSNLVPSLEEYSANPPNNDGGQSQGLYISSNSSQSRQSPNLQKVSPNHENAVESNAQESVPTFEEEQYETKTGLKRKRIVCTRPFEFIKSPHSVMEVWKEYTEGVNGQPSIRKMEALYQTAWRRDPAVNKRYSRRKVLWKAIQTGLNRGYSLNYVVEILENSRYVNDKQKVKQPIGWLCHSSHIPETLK
Procedure: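 Universal 'all 10-mer' protein binding microarrays (Agilent AMADID 015681) probed with GST-tagged S. cerevisiae TFs (full-length or DBD) made by in vitro transcription/translation (PURExpress), about 100-200 nM. Bound TF was detected with fluorescent anti-GST. Each ungapped 8-mer (which stands for itself and its reverse complement) is scored by the PBM enrichment score (E-score), a modified Wilcoxon-Mann-Whitney statistic from -0.5 to +0.5, computed with the Universal PBM Analysis Suite. Scale: above 0.35 generally sequence-specific binding.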

| Sequence | PBM E-score |
| --- | --- |
| CATGTGTC | 0.298 |
| AATGCGGG | 0.145 |
| TGGACTAA | 0.183 |
| GCCTACAA | -0.0308 |
| GTACAAAA | 0.416 |
| ACTGTCAC | 0.00673 |
| CGACGACA | 0.17 |
| ATTCGGAC | 0.339 |
| GTAATATA | 0.191 |
| GAAGGCTC | -0.291 |
| CTAATGTA | 0.143 |
| CACATGTC | 0.431 |
| CCAAATAG | -0.0591 |
| GATGGAAA | -0.126 |
| ATCGTCCA | -0.0991 |
| AGAAATAT | 0.181 |
| GCCGATTA | -0.0616 |
| CAGGACAC | 0.407 |
| GCTACACC | -0.162 |
| CCTTGTCA | 0.0263 |
| CGTTTCAG | 0.176 |
| TACGACAA | 0.352 |
| AGCCATCC | -0.277 |
| TATTAATA | -0.134 |
| ATAGACAC | 0.245 |

| Sequence | PBM E-score |
| --- | --- |
| ATGCGTTA | -0.0377 |
| GTGATTGA | 0.128 |
| CTGGCCAA | -0.0295 |
| AATGTCTG | 0.436 |
| ACGTGCTA | -0.167 |
| CATGGAGA | -0.00044 |
| GGACACGA | 0.396 |
| TACACGGA | 0.303 |
| GGGACATA | 0.488 |
| CGAATAAA | 0.309 |
| GACATGTA | 0.424 |
| TATTGAGA | 0.208 |
| CTAAATTA | 0.144 |
| CTTGTCTA | 0.324 |
| AACTAGAA | 0.062 |
| CTCCTAAC | -0.278 |
| CTATCGCA | -0.201 |
| GGAGACCA | -0.0845 |
| GGGTGTCA | -0.0869 |
| CCCTTCGG | -0.0863 |
| ACATATTC | 0.34 |
| AATGGACA | 0.438 |
| AGGACACG | 0.467 |
| AAGGACAG | 0.296 |
| CGGCCACG | -0.189 |

| Sequence | PBM E-score |
| --- | --- |
| AGGTGTCC | 0.263 |
| AGTCACAA | 0.114 |
| AAAGACAC | 0.213 |
| AAGTCCGG | 0.22 |
| AATTCCTC | -0.0412 |
| CACACTAC | -0.188 |
| CCAGGACA | 0.469 |
| ACATATTG | 0.321 |
| AGCCAATA | -0.113 |
| TACAGACA | 0.371 |
| TGTACAAA | 0.392 |
| CGAGTGAC | 0.0781 |
| CTTATGAC | 0.233 |
| AGTTCGCC | 0.00171 |
| CTACAATA | 0.0926 |
| ACATTAGC | 0.147 |
| TGGCCCCA | -0.338 |
| AAGGGCAG | -0.102 |
| TCATTTAA | 0.132 |
| CTACGACC | -0.119 |
| ACGACTCC | -0.181 |
| CTGTGACA | 0.316 |
| ATTGTCCA | 0.466 |
| CGTCCGGA | 0.331 |
| CAACGGAC | 0.121 |

| Sequence | PBM E-score |
| --- | --- |
| TGGCTACA | 0.0201 |
| GAAGTCCC | -0.0665 |
| ACGGACAT | 0.473 |
| GATTTGGC | -0.221 |
| GGTAACTA | 0.18 |
| GCTGAACA | 0.00499 |
| CCCTCTGA | -0.174 |
| AGGGTCGC | -0.229 |
| AAGACAAC | 0.221 |
| AAAACGCC | 0.045 |
| ACCAGTCA | -0.0816 |
| AGAGACAT | 0.43 |
| CAATAAGC | 0.00863 |
| CTCATGTC | 0.27 |
| AAGACACT | 0.163 |
| AGACATCG | 0.226 |
| AAAAAATC | 0.105 |
| ATAACGAT | -0.192 |
| GCCCAGAA | 0.0114 |
| AGGACGAT | -0.0393 |
| AGTCCCAA | 0.17 |
| CCACTTGC | -0.132 |
| ACAAAAAA | 0.225 |
| AAGTCCTA | 0.409 |
| ACACAAAC | 0.0132 |

| Sequence | PBM E-score |
| --- | --- |
| ATTATGTA | 0.149 |
| ACGAGCTG | 0.0278 |
| ACAAAATA | 0.188 |
| AACATTAC | -0.108 |
| GCAGACAC | 0.203 |
| ACTTATAA | 0.333 |
| GACATTGA | 0.386 |
| CGGACCAA | 0.256 |
| GACATTCA | 0.449 |
| AGTCCACG | -0.059 |
| TACAGGAA | 0.0582 |
| GTCCGAGA | 0.326 |
| AAAATCTG | 0.182 |
| ACAAATTC | 0.306 |
| CGGTACAG | 0.054 |
| GCATTTCA | 0.0826 |
| AGTTAAAT | 0.0476 |
| AAACTGCT | -0.222 |
| GGATGTCA | 0.305 |
| ACTCCCTG | -0.28 |
| ACCAGAGC | -0.124 |
| ATTCGGCC | 0.0205 |
| TGTACCAA | 0.328 |
| GCATGCCC | 0.101 |
| AATTTGTG | 0.186 |

| Sequence | PBM E-score |
| --- | --- |
| CTTTGGAC | 0.262 |
| CATGCAGA | -0.0066 |
| CACATTCA | -0.0795 |
| CGAACATA | 0.128 |
| AGTCGCTA | -0.0278 |
| CTCCAGTA | 0.057 |
| CAGCGAAG | -0.193 |
| CGGTACAA | 0.311 |
| CCCAGCCA | -0.156 |
| CAGGGACC | -0.273 |
| AATATTAA | 0.318 |
| AACCTGGT | 0.00051 |
| CTTGGGCC | -0.266 |
| ACTGTCAT | 0.0249 |
| TCTAAAGA | 0.205 |
| ATATCTGG | 0.045 |
| AACCTACA | 0.0149 |
| AAGCATTA | -0.0789 |
| CGACACAA | 0.00596 |
| GCACAAAC | 0.0596 |
| CTATTCTC | -0.0396 |
| ATTTTGTG | 0.144 |
| GAGAAACC | -0.0447 |
| ACGTGTCG | 0.0594 |
| CGAGGAGA | -0.141 |

| Sequence | PBM E-score |
| --- | --- |
| AATCTACA | 0.058 |
| AGCCCGCG | -0.185 |
| CACGACAA | 0.256 |
| ATGCCAAC | 0.0264 |
| GCCGACAA | 0.117 |
| ATTTGCCG | 0.136 |
| AGACACAA | 0.332 |
| ACAAAGGC | 0.098 |
| GCTGGAAA | -0.0496 |
| AAGTCTAG | -0.107 |
| GACTCATC | -0.0489 |
| GCATGGAC | 0.268 |
| ACTGTCTA | 0.022 |
| AATGTACT | 0.364 |
| ATCCCTGC | -0.24 |
| CGTTGCAG | -0.0934 |
| GTCCGACA | 0.322 |
| CGACATAC | 0.281 |
| ACTTGGCT | -0.176 |
| ACGGACAA | 0.474 |
| ATATGACA | 0.304 |
| GGGCCTAA | -0.0118 |
| CGAGGTAG | -0.251 |
| GATGTCGA | 0.0163 |
| AGTGTCAT | 0.112 |

| Sequence | PBM E-score |
| --- | --- |
| GATTTTCA | 0.209 |
| ACATTTAT | 0.319 |
| AGAATGTG | -0.172 |
| ATACAAAG | 0.254 |
| AGGGACAG | 0.107 |
| AATTCTCT | -0.229 |
| ATCCATAA | 0.124 |
| GGGACGAA | 0.187 |
| CATGGTCA | 0.117 |
| GCAAGGAA | -0.122 |
| AAGGATTG | 0.191 |
| AGTTGTGC | -0.273 |
| ATAGCATG | -0.207 |
| ACATTTCT | 0.204 |
| ACACAGGT | 0.0743 |
| CCATACCA | 0.0887 |
| CAGATGTA | -0.0817 |
| CATAAAAA | 0.181 |
| AGCAAAAT | 0.174 |
| ACGGTCGG | -0.0232 |
| ACTTATAC | 0.0919 |
| GCTGTGCC | 0.00582 |
| CGATAAAG | 0.119 |
| CAATGTGG | 0.111 |
| CAAATCAA | 0.126 |

| Sequence | PBM E-score |
| --- | --- |
| CCACTGGA | -0.216 |
| ACCGCAAG | -0.0142 |
| CTGGAGTC | -0.182 |
| ACTACGCA | -0.18 |
| GATAAGGC | 0.0376 |
| AGGACAGA | 0.437 |
| CGGACAAA | 0.484 |
| ATTTGAGC | -0.0055 |
| CCCCAATC | -0.222 |
| GTGGACGA | 0.18 |
| AGTAAAAC | -0.0534 |
| GTACATAA | 0.306 |
| CCTCCTGA | -0.153 |
| AAATATGC | -0.0194 |
| CAATGACA | 0.298 |
| GGATAGAC | -0.0706 |
| TGAGGAAA | 0.0866 |
| ATGTCTTC | 0.293 |
| AAGACAGT | 0.0956 |
| ATCCTAGC | -0.118 |
| AATAGGAT | 0.157 |
| GCACAGGA | 0.0138 |
| GAGACCTA | -0.0946 |
